Imprint erasure = genomic imprint erasure induction. Potency, µM (doses to about 60.7 µM), for inactives: at the highest dose activity change, positive = activation, most hits filed as activators. mouse ES Peg3-LacZ reporter, beta-gal luminescence, 40 h. actives 0.02% (n = 110,000); note: potency is the fitted concentration of half-maximal effect
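Readout: BetaGlo luminescence (5 min, room temp) for LacZ from the normally silent maternal Peg3 allele in female Peg3LacZ-Neo ES cells. Cells 300/well, 40 h, 37C, 5% CO2. Data normalized per plate to negative controls.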
Ub-GFP proteasome = proteasome inhibitors stabilizing ubiquitin-GFP reporter. Ubiquitin-GFP reporter cells, proteasome inhibition, GFP fluorescence; response scale: untreated = 0%, 10 µM MG-132 = 100%. Potency, µM (series often up to 45.9 µM), for inactives: top-dose activation (GFP accumulation), usual class: activators. 67,000 tested, under 10 active. AID 526; active = well fitted activation curve with a large enough effect, not every such curve was filed as active; inconclusive = small, poorly fitted or top-dose-only effect, or another doubt; inactive = no such curve, though single readings can be large or run the other way; note: potency is the fitted concentration of half-maximal effect
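GFP accumulation read-out: laser plate cytometry counting ubiquitin(G76V)-GFP-expressing U2OS cells after 4 hr compound exposure at 37 °C. Titrations spanned 46 uM to 2.9 nM; 0% = basal, 100% = 10 uM MG-132; concentration-response curves fitted.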
HBB splicing = hemoglobin beta splicing modulation. HBB splicing reporter cell assay, activation; EGFP reporter with mutant IVS2-654 intron; response scale: normalised to 500 nM splice-correcting PNA. Potency, µM (series often up to 46.1 µM), for the others: at the highest dose activation, usual class: activators. actives 0.06% (n = 65,000); note: potency is the fitted concentration of half-maximal effect; 0% is about no effect
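Compounds were applied for 2 days to HeLa EGFP-654 cells, 500/well in Optimem with 2% FCS. The reporter's EGFP is disrupted by mis-splicing of beta-globin intron IVS2-654. Readout: summed well GFP fluorescence from 488 nm laser scanning; reference was 500 nM antisense […] 654 PNA.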
p53ts 39C tox = cytotoxicity in p53ts cells at nonpermissive temperature; H1299-p53A138V viability at 39C, ATP luminescence, 24 h; Potency, µM (highest dose often 46.1 µM), for inactives: top-dose activity change, negative = cell killing, hits mostly cytotoxic; actives 1.5% (n = 130,000); note: potency is the fitted concentration of half-maximal effect; % is set by controls: 0 for no effect and ±100 for the full control effect; nearly all actives have a fitted effect of over 55% in size
GFP derepression = epigenetic GFP locus derepression in mouse cells; mouse C127i GFP locus derepression, cytometry, 30 h; Potency, µM (titrated, usually from 46.1 µM), inactives show top-dose GFP derepression (activation); actives 0.09% (n = 68,000); AID 597; note: % of control where 0% means no effect
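Locus derepression in mouse mammary C127i cells whose integrated CMV-GFP reporter is normally silent; GFP expression after 30 h compound treatment was quantified by counting fluorescent cells.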
p53ts 32C tox = p53ts cell cytotoxicity, permissive temperature | H1299-p53A138V at 32C, ATP luminescence viability, 24 h | AID 924 | actives 0.93% (n = 130,000) | Potency, µM (doses to about 46.1 µM), for the others: top-dose activity change, negative = cytotoxicity, most hits filed as cytotoxic;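 note: potency is the fitted concentration of half-maximal effect; 0% = DMSO and -100% = full killing by reference compound; nearly all actives have a fitted effect of over 55% in size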
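H1299-p53 A138V cells (temperature-sensitive p53) exposed 24 h to up to 46 uM compound at 32C, where p53 is wild-type in conformation. Viability read as ATP luminescence and normalised to DMSO and 100 uM tamoxifen. AC50 fitted with the Hill equation.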
Active calls of the source: *; ? = inconclusive; · = no result shown; ! = a repeat was not active; [ ] = another dose, or the depositor's remark. Most compounds without a hit are left out; they make up all but 1.6% or so of the library. Unless noted, calls come from the whole dose curve; as a rule, active = well fitted curve in the direction sought with a large enough effect; inconclusive = small, poorly fitted or top-dose-only effect, or another doubt; inactive = no such curve, though single readings can be large; an effect the other way counts as inactive or inconclusive.

SMILES | Imprint erasure | Ub-GFP proteasome | HBB splicing | p53ts 39C tox | GFP derepression | p53ts 32C tox
CC1CCN(c2nc3ccc(C(=O)O)cc3s2)CC1 | · | · | · | ? | · | 10µM*
CS(=O)(=O)Nc1ccc(-c2nc3ccccc3s2)cc1 | -69%[10.9 µM] | · | · | 2µM* | · | 4µM*
CCOc1ccc(-c2cc(C(=O)N3CCN(C)CC3)c3ccccc3n2)cc1 | -10% | -1% | -1%[57.5 µM] | 4µM* | 2% | 2.5µM*
COc1ccc(F)cc1S(=O)(=O)Nc1cccc(-c2ccc(N3CCC(C)CC3)nn2)c1 | -8%[10.9 µM] | · | · | 7.9µM* | · | ?
Cc1cc(C)c(NC(=O)C(C)n2c(=O)cc(C)c3c(C)nn(-c4ccccc4)c32)c(C)c1 (stereo unspecified) | -8%[10.9 µM] | · | · | -16% | · | -3%
Cc1ccc(N(CC(C)C)S(=O)(=O)c2nnc(NC(=O)c3ccco3)s2)cc1 | -4%[10.9 µM] | · | · | -19% | · | 4%
COc1ccc(CNC(=O)C(C#N)c2nc3ccccc3nc2N2CCCC2)cc1 (stereo unspecified) | -8% | ? | 13µM* | -6% | ? | -1%
COc1ccc(Cn2c(SCC(N)=O)nc3c(sc4ccccc43)c2=O)cc1 | 11%[10.9 µM] | · | · | 13µM* | · | -9%
Cc1ccc2[nH]c(CSc3nnc(NC(=O)COc4ccccc4Cl)s3)cc(=O)c2c1 | -2%[10.9 µM] | · | · | -12% | · | -9%
Cc1ccc(Nc2nc(N)nc(CSc3nnnn3-c3ccccc3)n2)cc1 | -13% | -9% | 0% | 12% | 0% | 8%
N#Cc1cccc(-c2nc(NCc3cccs3)c3ccccc3n2)c1 | 6.3µM* | 3% | -1% | -24% | 0%[9.22 µM] | -17%
COc1cc2c(cc1OC)CN(C(=O)CC1CC3CCC1C3)CC2 (stereo unspecified) | -66% | 9% | -1% | 13µM* | 0% | 10µM*
Cc1cccc(CCNC(=O)c2ccc3c(c2)nc2n3CCOC2)c1 | -3%[10.9 µM] | · | · | 13µM* | · | ?
O=C(CCS(=O)(=O)c1nc(-c2ccc3c(c2)OCO3)cc(C(F)(F)F)n1)Nc1ccccc1C(F)(F)F | 4%[10.9 µM] | · | · | 7.9µM* | · | ?
COCc1cc(C)nc2sc(C(=O)Nc3nccs3)c(N)c12 | -9% | 1% | 0% | -14% | · | -7%
CC1CCN(c2ccc(-c3cccc(NS(=O)(=O)c4ccc(Cl)s4)c3)nn2)CC1 | -8%[10.9 µM] | · | · | 4µM* | · | 6.3µM*
Cc1ccc(C(=O)N2CCC(N3CCN(Cc4ccc(F)cc4)C(=O)C3=O)CC2)cc1 | 8%[10.9 µM] | · | · | -26% | · | 11%
CCOc1ccc(C(=O)Nc2cc(C)on2)cc1OCC | -5% | -3% | 0% | -6% | 1% | 4%
Oc1cccc2ccc(Nc3ccccn3)nc12 | · | · | · | 10µM* | · | 16µM*
CC(=O)N1CCc2cc(S(=O)(=O)NC(CC(C)C)C(=O)Nc3cc(C)cc(C)c3)ccc21 (stereo unspecified) | -9%[10.9 µM] | · | · | 8% | · | 11%
Cc1cccc(C)c1OCc1cc(=O)n2ccsc2n1 | -6%[10.9 µM] | · | · | -8% | · | -3%
CCN(CC)c1ccc2cc(NC(=O)CCC(=O)O)c(=O)oc2c1 | -14% | 17% | 0% | 13µM* | 2% | ?
COc1ccc(OC)c(-c2cc(C(=O)NCCc3ccccc3)c3c(-c4ccc(C)cc4)[nH]nc3n2)c1 | -7%[10.9 µM] | · | · | -18% | · | 0%
COc1ccc(OC)c(-c2cc(C(=O)Nc3cnn(Cc4ccc(Cl)cc4Cl)c3)no2)c1 | -12%[10.9 µM] | · | · | 4µM* | · | ?
CCCCOc1ccc(C(=O)Nc2cccc(C)n2)cc1 | 3% | -9% | -1% | 16µM* | 1% | 13µM*
SMILES | Imprint erasure | Ub-GFP proteasome | HBB splicing | p53ts 39C tox | GFP derepression | p53ts 32C tox
CCOc1cc(CNC(=O)Cn2c(-c3cccs3)cc3cc(F)ccc32)ccc1OC | · | · | · | · | · | -9%
Cc1ccc(S(=O)(=O)c2c(O)cc(C)c(NS(=O)(=O)c3ccc(Br)cc3)c2C)cc1 | 8%[10.9 µM] | · | · | ? | · | 21%
Cc1ccccc1-c1nc(N2CCNCC2)c2ccccc2n1 | -24% | 0% | -2% | -14% | -3%[9.22 µM] | 6%
Cc1ccc(NC(=O)Cn2cc(S(=O)(=O)NC(C)C)c(S(=O)(=O)NC(C)C)c2)cc1Cl | -7%[10.9 µM] | · | · | ? | · | 0%
Cc1cc(F)ccc1NC(=O)CS(=O)(=O)c1cccc2nsnc12 | -8%[10.9 µM] | · | · | 0.04µM* | · | 15%
COc1ccc(NC(=O)Cn2c(=O)n(-c3ccccc3)c(=O)c3ccc(C(=O)NCc4ccc5c(c4)OCO5)cc32)cc1 | -4%[10.9 µM] | · | · | 27% | · | ?
COc1ccccc1N1CCN(C(=O)CSc2nc(-c3ccc(C(C)C)cc3)no2)CC1 | -11%[10.9 µM] | · | · | ? | · | 7.9µM*
Cc1ccccc1C(=O)N1CCCCC1CCN1CCCCC1 (stereo unspecified) | -13%[10.9 µM] | · | · | -25% | · | 1%
CCOc1ccc2nc(NC(=O)c3ccccc3)sc2c1 | -74%[10.9 µM] | · | · | ? | · | 6.3µM*
O=C(Nc1ccc2c(c1)OCO2)c1cc(C2CC2)on1 | -43% | 6% | 0% | ? | -3% | ?
COc1ccc(NC(=O)CCS(=O)(=O)c2nc(-c3cccs3)cc(C(F)(F)F)n2)cc1OC | -10%[10.9 µM] | · | · | 4µM* | · | ?
CC(C)CCNC(=O)c1ccc(Cn2c(SCC(=O)NC(C)C)nc3ccccc3c2=O)cc1 | -9%[10.9 µM] | · | · | 19% | · | -2%
